The source made the active and inactive calls.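 Rule for the calls: active = significant body weight gain in treated spinal muscular atrophy model mice compared with vehicle-treated controls; inactive = no significant body weight gain.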
Assay: Extended Characterization of SMN2 Inhibitors: Body Weight Studies
Settings: SMNdelta7 SMA mice, 50 mg/kg ip
Text: Spinal muscular atrophy (SMA) is caused by insufficient levels of the survival motor neuron protein SMN. The SMN locus on chromosome 5q13 contains two inverted copies of SMN called SMN1 and SMN2 which are 99% identical at the amino acid level. SMN1 is a fully functional protein and SMN2 skips exon 7 90% of the time. Skipping of exon 7 produces non-functional protein product. 10% of the SMN2 protein includes exon 7 and is fully functional. In the SMA disease state, mutations in the SMN1 locus are the cause of the disease state. Because only 10% of SMN2 is of the fully functional form, it is not sufficient to overcome the deficiency produced by the loss of the SMN1 product. A therapy that either increase the amount of SMN2 product made or to increase the inclusion of exon 7 has been proposed for the treatment of SMA. We have previously filed a probe report and have now done further SAR and further characterized the resulting compounds in mice studies. Here we tested the new compound to see if there was an improval in body weight when administered to SMNdelta7 SMA mice. NIH Chemical Genomics Center [NCGC] NIH Molecular Libraries Probe Production centers Network [MLPCN] MLPCN Grant: R03 MH084179 Assay Submitter (PI): Elliot Androphy […]

SMILES	outcome
O=C(O)C1CCN(c2ncc(-c3ccc4c(c3)OCCCO4)s2)CC1	active; yes
